Legend:
Type in all cases: functional
[1] = target: Solute carrier family 2, facilitated glucose transporter member 1 (Homo sapiens) (UniProt P11166); assay: ST_JUDE_LEISH: Cytotoxicity at 2uM final concentration against transgenic Leishmania Mexicana promastigotes LmGLUT1 that are glucose transport deficient and complemented with the human glucose transporter GLUT1. Activity is measured by DNA content using SYBR green in vitro
[2] = target: Hexose transporter 1 (Plasmodium falciparum) (UniProt O97467); assay: ST_JUDE_LEISH: Cytotoxicity at 2uM final concentration against transgenic Leishmania Mexicana promastigotes LmPfHT that are glucose transport deficient and complemented with the Plasmodium falciparum hexose transporter. Activity is measured by DNA content using SYBR green in vitro
[3] = target: Glucose transporter (Leishmania mexicana) (UniProt O61059); assay: ST_JUDE_LEISH: Cytotoxicity at 2uM final concentration against transgenic Leishmania Mexicana promastigotes LmGT2 that are glucose transport deficient and complemented with the L. Mexicana glucose transporter 2. Activity is measured by DNA content using SYBR green in vitro

Solute carrier family 2, facilitated glucose transporter member 1 (Homo sapiens), sequence (P11166 whole entry): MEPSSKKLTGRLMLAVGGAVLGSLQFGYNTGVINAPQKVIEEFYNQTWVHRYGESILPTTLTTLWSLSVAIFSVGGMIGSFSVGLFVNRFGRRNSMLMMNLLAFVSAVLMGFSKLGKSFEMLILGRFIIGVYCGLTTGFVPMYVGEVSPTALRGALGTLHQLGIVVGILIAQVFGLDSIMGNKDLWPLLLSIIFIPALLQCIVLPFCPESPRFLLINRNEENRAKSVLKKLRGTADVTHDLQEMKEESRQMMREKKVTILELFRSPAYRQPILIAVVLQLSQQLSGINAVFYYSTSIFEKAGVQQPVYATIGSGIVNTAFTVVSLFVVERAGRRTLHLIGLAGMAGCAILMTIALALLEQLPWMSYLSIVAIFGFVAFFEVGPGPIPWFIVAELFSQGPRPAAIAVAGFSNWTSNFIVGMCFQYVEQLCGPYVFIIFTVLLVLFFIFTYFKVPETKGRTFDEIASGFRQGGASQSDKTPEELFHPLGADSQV

Row | SMILES | inhibition [1] | inhibition [2] | inhibition [3]
1 | Cc1ccc(-c2cncc(-c3cc(NC4CCN(Cc5ccccc5)CC4)nc(-c4ccccc4)n3)c2)cc1 | 2.11% | 2.36% | 1.96%
2 | CC1(C)NC(N)=NC(=N)N1OCCCc1cccc(C(F)(F)F)c1 | -0.43% | -0.35% | 1.25%
3 | Cc1ccc2c(NC(=O)Nc3ccc(N(C)C)cc3)cc(C)nc2c1 | 5.9% | 5.56% | 6.28%
4 | Cc1cc(C(=O)Nc2ccc3c(c2)CCN3C2CCN(Cc3cccc(F)c3F)C2)no1 (centres undefined) | -0.4% | -0.88% | 0.24%
5 | COc1ccccc1CCNc1nc(C)cc(N[C@@H](CC(C)C)C(=O)NCc2cccc(F)c2)n1 | 9.56% | 8.52% | 8.86%
6 | CCN(CC)CCCC(C)Nc1c2cc(OC)ccc2nc2cc(Cl)c([N+](=O)[O-])cc12 (centres undefined) | 1.29% | 0.73% | 0.82%
7 | COCCn1ccc2c3c(N)nc(N)nc3ccc21 | 0.38% | 3.61% | 2.26%
8 | O=C(C1CC1)N1c2ccccc2CCc2ccccc21 | -0.93% | -0.1% | -0.64%
9 | CCN(CC)CCCNc1nccc(N2CCc3ncnc(Nc4ccc(OCc5cccc(F)c5)c(Cl)c4)c3C2)n1 | 7.17% | 9.1% | 7.87%
10 | COc1ccc(NC(=O)Nc2ccc(-c3ccccc3)cc2)cc1Cn1cnc(N2CCCNCC2)cc1=O | 3.65% | 2.02% | 4.94%
11 | c1csc(-c2nc(N3CCCCC3)ncc2-c2ccsc2)n1 | 4.57% | 4.73% | 2.33%
12 | O=C(Nc1cccc(-c2cccc(CN3CCCC3)c2)c1)c1ccc(Cl)cc1 | 1.55% | 1.32% | 3.94%
13 | CN1CCC(NCc2cccc(-c3ccc(S(=O)(=O)NCCc4ccccn4)c(F)c3)c2)CC1 | 1.22% | 0.03% | 0.94%
14 | COc1ccc2nccc([C@@H](O)CN3CCC(NC(=O)/C=C/c4cc([N+](=O)[O-])ccc4OC)CC3)c2c1 | 1.12% | 0.92% | 0.53%
15 | O=C(/C=C/c1ccc(Cl)c(Cl)c1)NCCCCCN1CCC(NC(=O)c2ccc(F)c(F)c2)CC1 | 3.18% | 5.17% | 6.18%
16 | O=C(Nc1ccc(C(F)(F)F)cc1)c1cc(Br)cnc1NCCCn1ccnc1 | -0.53% | -4.7% | -3.55%
17 | COc1ccccc1CCNc1nc(C)cc(N[C@@H](Cc2ccccc2)C(=O)NCc2cccc(F)c2)n1 | 5.91% | 1.53% | 5.51%

Row | SMILES | inhibition [1] | inhibition [2] | inhibition [3]
18 | CCc1ccc(C2CCN(CCCCNC(=O)c3ccc(-c4ccc(C(F)(F)F)cc4)cc3)CC2)c(OCCO)c1 | 7.26% | 7.58% | 6.13%
19 | COc1cc(C(=O)N2CCOC(CCN3CCC4c5ccccc5CC43)(c3ccc(Cl)c(Cl)c3)C2)cc(OC)c1OC (centres undefined) | 3.86% | -2.68% | 9.19%
20 | Nc1nccc2ccc(-c3cccnc3)cc12 | 3.94% | 5.14% | 4.83%
21 | COc1ccc(CNCc2ccc(F)cc2)cc1-c1ccc(S(=O)(=O)NCCN2CCCC2)s1 | 2.3% | 3.11% | 5.96%
22 | CCCc1ccc(C(=O)N2C(c3nccs3)C(C(N)=O)CC2(CC(C)C)C(=O)O)cc1 (centres undefined) | 1.38% | 2.07% | 0.37%
23 | c1ccc(CN2CCC(NCc3ccccc3-c3cccc(CNC4CCCC4)c3)CC2)cc1 | 6.21% | 2.62% | 7.14%
24 | CN1CCCN(c2ccnc3cc4c(cc23)N(C(=O)c2ccc(Cl)c(Cl)c2)CC4)CC1 | 0.8% | 1.89% | 1.54%
25 | COC(=O)C(NC(=O)c1ccc(-c2ccc(-c3nc4ccccc4[nH]3)s2)cc1)c1ccc(O)cc1 (centres undefined) | 3.31% | 2.37% | 3.11%
26 | COc1ccc2nccc([C@@H](O)CN3CCC(NCc4nc5cc(F)cc(F)c5[nH]4)CC3)c2c1 | 3.31% | 4.04% | -0.63%
27 | CN1CCN(c2ccc(Nc3nccc(-c4c(-c5cccc(NC(=O)c6c(F)cccc6F)c5)nn5ccccc45)n3)cc2)CC1 | 21.9% | 17.8% | 4.51%
28 | Cc1cccc2nc(-c3cccc(-c4ccc(C(=O)NCc5nccn5C)cc4)c3)[nH]c12 | 1.94% | 3.7% | 1.69%
29 | COCCNCc1ncsc1-c1ccc2c(Nc3cc(O)ccc3C)ccnc2c1 | 1.05% | 0.61% | 1%
30 | c1ccc2ncc(CNCCCCCCCCNCc3cnc4ccccc4c3)cc2c1 | -0.67% | -0.08% | 0.09%
31 | Cc1cccc2nc(-c3cccc(-c4ccc(NC(=O)c5cnn6cccnc56)cc4)c3)[nH]c12 | 11.4% | 9.77% | 7.27%
32 | COc1cc(Cc2cnc(N)nc2N)cc(OC)c1OCCCCCN1C(=O)c2ccccc2C1=O | 3.29% | -0.4% | 0.36%
33 | CCC1CCCCN1S(=O)(=O)c1ccc(OC)c(N2CCN(C(=O)C(Cl)(Cl)Cl)CC2)c1 (centres undefined) | 4.89% | 6.41% | 6.44%

— ChEMBL document CHEMBL3433997, “St. Jude Leishmania screening dataset” (2016)
